Experimental findings from PubChem BioAssay (NCI) are described below.

Some test systems named below: NCI-H23 lung; NCI-H226 lung; NCI-H322M lung; HOP-62 NSCLC; NCI-H460 lung; HOP-92 NSCLC; NCI-H522 lung; A549/ATCC NSCLC; 786-0 renal; COLO 205 colon; DU-145 prostate; K-562 leukemia; MALME-3M melanoma; MDA-MB-231 breast; RXF 393 renal; SF-268 CNS; SF-295 CNS; SF-539 CNS; UACC-257 melanoma; M14 melanoma.
Common to all, as to experiment: NCI-60 one-dose screen, 48 h (100 = growth as untreated, 0 = no growth, -100 = all killed)
Common to all, as to settings: 10 µM unless noted

The panel holds about 83,000 compounds, 20% with a hit somewhere; the sample as a whole holds those more often.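 Assay: single dose, 48 h. Readout: percent growth (0 = no net growth; negative = cell death). Active: <10.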 A number with no mark means an inactive call. Calls of active or inactive are those of the source.

Take `[N-]=[N+]=NCC1OC(n2cnc3c(NC(=O)Nc4ccccc4)ncnc32)C2OC(=O)CC12` (stereo not given): the growth with NCI-H23 lung is 106%; in the assay with NCI-H226 lung, 106%; in the assay with NCI-H322M lung, 99.8%; in the assay on HOP-62 NSCLC it was 98.1%; in the assay on NCI-H460 lung, 112%; with HOP-92 NSCLC it was 86.9%. In addition, the growth is 107% in the assay with NCI-H522 lung; 95.2% in the assay with A549/ATCC NSCLC; 105% in the assay on 786-0 renal; 105% with COLO 205 colon; 109% with DU-145 prostate; 92.7% in the assay on K-562 leukemia. Besides, the growth is 96.9% with MALME-3M melanoma; 123% with MDA-MB-231 breast; -28.7% (active) in the assay on RXF 393 renal; 103% with SF-268 CNS; 100% in the assay on SF-295 CNS; 97.8% in the assay on SF-539 CNS. The results for the growth in the assay on UACC-257 melanoma and in the assay with M14 melanoma were 122% and 108%, respectively.

In the case of `COC(=O)[C@]1(C)CCC[C@]2(C)[C@H]3C[C@@H]4[C@H]5[C@@H]6CC/C(=N\OCC/C(N)=N/O)[C@H]5[C@@]3(CC[C@H]21)CC4(C(C)C)O6`, the growth was 73.4% with NCI-H23 lung; 83.7% in the assay with NCI-H226 lung; 82.2% with NCI-H322M lung; 80.8% in the assay on HOP-62 NSCLC; 67.5% with NCI-H460 lung; 65% in the assay on HOP-92 NSCLC. The growth with NCI-H522 lung is 54.7%; in the assay with A549/ATCC NSCLC, 71.8%; in the assay with 786-0 renal, 86.2%; in the assay with COLO 205 colon it was 72.1%; in the assay on DU-145 prostate, 71.5%; in the assay on K-562 leukemia it was 79.3%. Also, the growth in the assay with MALME-3M melanoma was 82.1%; in the assay with MDA-MB-231 breast, 61.2%; in the assay on RXF 393 renal, 42.5%; with SF-268 CNS it was 72.9%; with SF-295 CNS, 72.7%; with SF-539 CNS it was 79.2%. The growth is 80.4% in the assay with UACC-257 melanoma and 72.6% with M14 melanoma.

On to `CC(C)(C)OC(=O)CN1CCc2c(sc3ncnc(N4CCN(c5ccc(F)cc5)CC4)c23)C1`, for which the growth was 88.2% with NCI-H23 lung; 73.1% in the assay on NCI-H226 lung; 83.6% in the assay on NCI-H322M lung; 93.2% with HOP-62 NSCLC; 88.6% in the assay on NCI-H460 lung; 84% in the assay with HOP-92 NSCLC. Further, the growth in the assay on NCI-H522 lung is 82%; with A549/ATCC NSCLC it was 90.3%; in the assay with 786-0 renal it was 81.8%; in the assay with COLO 205 colon it was 86.4%; with DU-145 prostate, 90.1%; in the assay on K-562 leukemia, 87.7%. For the same molecule, the growth in the assay on MALME-3M melanoma is 90.6%; with MDA-MB-231 breast, 75.7%; with RXF 393 renal it was 92.2%; in the assay with SF-268 CNS it was 81.9%; in the assay on SF-295 CNS it was 104%; in the assay with SF-539 CNS it was 81.6%. Besides, the growth with UACC-257 melanoma is 97.7%; in the assay on M14 melanoma, 98.4%.

On to `COC(=O)[C@@]12CC=C(C)[C@]3(C[C@H](c4ccoc4)OC3=O)[C@H]1C=C[C@@H](O)[C@@]2(O)C(=O)OC`, for which the growth was 100% in the assay with NCI-H23 lung; 116% with NCI-H226 lung; 88.7% in the assay on NCI-H322M lung; 91.3% with HOP-62 NSCLC; 111% in the assay on NCI-H460 lung; 102% in the assay on HOP-92 NSCLC. In addition, the growth in the assay with NCI-H522 lung is 66.3%; in the assay with A549/ATCC NSCLC, 84.9%; with 786-0 renal, 97.4%; in the assay on COLO 205 colon it was 110%; in the assay with DU-145 prostate it was 98.3%; in the assay with K-562 leukemia, 94.1%. Besides, the growth in the assay with MALME-3M melanoma is 104%; with MDA-MB-231 breast it was 110%; in the assay on RXF 393 renal, 114%; with SF-268 CNS it was 98.1%; in the assay on SF-295 CNS, 96.4%; in the assay with SF-539 CNS it was 98.7%. Also, the growth in the assay on UACC-257 melanoma was 82.1%; with M14 melanoma it was 101%.

For the molecule `CC1(C)CC[C@]23CC[C@]4(C)[C@H](CC[C@@H]5[C@@]6(C)C/C(=C/O)C(=O)C(C)(C)[C@@H]6CC[C@]54C)[C@H]2[C@H]1OC3`, the growth in the assay on NCI-H23 lung is 99.1%; in the assay on NCI-H226 lung it was 105%; with NCI-H322M lung, 105%; in the assay on HOP-62 NSCLC, 102%; in the assay with NCI-H460 lung, 107%; in the assay on HOP-92 NSCLC, 105%. Further, the growth in the assay with NCI-H522 lung is 90.6%; in the assay on A549/ATCC NSCLC, 106%; in the assay with 786-0 renal it was 106%; in the assay with COLO 205 colon, 111%; in the assay on DU-145 prostate, 115%; in the assay with K-562 leukemia, 105%. The growth is 104% in the assay with MALME-3M melanoma; 97.6% in the assay with MDA-MB-231 breast; 121% in the assay on RXF 393 renal; 108% with SF-268 CNS; 103% with SF-295 CNS; 101% in the assay with SF-539 CNS. Moreover, the values for the growth in the assay with UACC-257 melanoma and in the assay with M14 melanoma were 101% and 103%, respectively.

As for `CSc1nc2ccc(C)cc2cc1/C=C1/C=C(c2ccccc2)NC1=O`, the growth is 75.2% in the assay on NCI-H23 lung; 69.4% in the assay on NCI-H226 lung; 65.8% in the assay on NCI-H322M lung; 72.8% with HOP-62 NSCLC; 19.2% with NCI-H460 lung; 36.4% in the assay on HOP-92 NSCLC. Further, the growth in the assay on NCI-H522 lung was 67.6%; with A549/ATCC NSCLC, 47.2%; in the assay on 786-0 renal, 2.66% (active); with COLO 205 colon, 69.8%; with DU-145 prostate it was 47.4%; with K-562 leukemia it was 41.3%. Further, the growth was 40.4% in the assay on MALME-3M melanoma; 38.5% with MDA-MB-231 breast; 79.1% with RXF 393 renal; 66.3% with SF-268 CNS; 36.7% in the assay on SF-295 CNS; 39.5% with SF-539 CNS. Besides, the growth in the assay on UACC-257 melanoma is 80%; in the assay on M14 melanoma it was 64.1%.

In the case of `CNC(=O)Nc1ccc(-c2ccc3ncnc(Nc4cccc(Cl)c4)c3c2)cc1`, the growth in the assay on NCI-H23 lung is 62.9%; in the assay on NCI-H226 lung it was 68.4%; with NCI-H322M lung it was 7.46% (active); with HOP-62 NSCLC, 71.4%; in the assay on NCI-H460 lung it was 77.4%; with HOP-92 NSCLC, 37.8%. The growth with NCI-H522 lung was -1.3% (active); with A549/ATCC NSCLC it was 41.8%; with 786-0 renal it was 71.4%; in the assay with COLO 205 colon it was 66.3%; with DU-145 prostate, 44.8%; in the assay with K-562 leukemia it was 60.3%. Further, the growth in the assay on MALME-3M melanoma is 53.5%; with MDA-MB-231 breast, 65.7%; with RXF 393 renal, 50.4%; with SF-268 CNS it was 52.2%; in the assay with SF-295 CNS it was 59.9%; with SF-539 CNS, 74.3%. The growth with UACC-257 melanoma was 65.7%; with M14 melanoma it was 63.2%.

For the molecule `CC(C)(C)CC(C)(C)Nc1c(-c2c(O)c3ccccc3oc2=O)nc2sc3ccccc3n12`, the growth in the assay with NCI-H23 lung was 44.1%; in the assay on NCI-H226 lung, 56.7%; in the assay with NCI-H322M lung, 42.5%; in the assay on HOP-62 NSCLC, 23.1%; in the assay on NCI-H460 lung it was 16.6%; in the assay on HOP-92 NSCLC it was 10.8%. In addition, the growth is 32.8% in the assay with NCI-H522 lung; 30.9% in the assay on A549/ATCC NSCLC; 35.6% with 786-0 renal; 28.7% in the assay with COLO 205 colon; 53.7% with DU-145 prostate; 11.8% in the assay on K-562 leukemia. Besides, the growth in the assay on MALME-3M melanoma is 50.7%; in the assay on MDA-MB-231 breast, 61.9%; with RXF 393 renal it was 65.9%; in the assay with SF-268 CNS, 48%; in the assay on SF-295 CNS, 3.5% (active); with SF-539 CNS, 44%. In addition, the growth is 38.1% with UACC-257 melanoma and 41.7% in the assay with M14 melanoma.
